CYP2C19 inhib: blockers of cytochrome P450 2C19 activity – biochemical, luminescence, ADME assay, primary screen | AID 778, 2007 | P33261 | inhibition, % at 5 µM | CYP2C19 Supersomes, luciferin-H EGE luminescence, 30 min | 96,000 compounds, 21% hits;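 active = CYP2C19 inhibition above a set limit at 5 µM in the primary screen, cut at about 50% in these data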;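 also: plate controls were negative control wells for no effect and 2.5 mM tranylcypromine positive control for full effect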
Target sequence (P33261 whole entry, looked up): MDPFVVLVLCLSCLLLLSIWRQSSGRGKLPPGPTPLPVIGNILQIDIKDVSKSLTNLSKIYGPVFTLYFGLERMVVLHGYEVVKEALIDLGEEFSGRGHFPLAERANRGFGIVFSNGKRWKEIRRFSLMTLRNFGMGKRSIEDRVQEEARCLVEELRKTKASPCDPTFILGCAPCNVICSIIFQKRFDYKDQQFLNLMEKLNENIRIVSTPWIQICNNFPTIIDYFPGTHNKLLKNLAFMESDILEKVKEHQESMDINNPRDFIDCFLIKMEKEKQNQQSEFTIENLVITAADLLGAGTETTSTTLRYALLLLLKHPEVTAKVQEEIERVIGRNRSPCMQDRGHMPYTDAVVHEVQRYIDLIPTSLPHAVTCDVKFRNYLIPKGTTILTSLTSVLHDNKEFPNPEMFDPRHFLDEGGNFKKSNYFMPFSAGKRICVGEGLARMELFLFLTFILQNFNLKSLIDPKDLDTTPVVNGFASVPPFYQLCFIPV
CYP2C9 inh: blockers of cytochrome P450 2C9 activity – biochemical, luminescence, ADME assay, primary screen; inhibition, % at 5 µM; AID 777, 2007; P11712; 96,000 compounds, 20% hits; CYP2C9 Supersomes, luciferin-H conversion;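 active = blocking of liver enzyme CYP2C9 beyond about 50% at 5 µM, limit read from the data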
CYP2C19 activ: human CYP2C19 activators, primary screen, biochemical, luminescence. recombinant CYP2C19, luciferin-H EGE luminescence; stronger effect = higher value; 0 = fully inhibited enzyme, 1 = untreated enzyme. activation factor at 5 µM. 96,000 tested, under 10 active. Cytochrome P450 2C19 (Homo sapiens), P33261. AID 1025, 2008;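 active = activation factor of at least 2 at 5 µM in the primary screen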;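 also: 0 = wells with 2.5 mM tranylcypromine and 1 = vehicle-only wells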
CD11b adhes enh: enhancers of CD11b/CD18 adhesion to fibrinogen, primary screen, K562 cells, luminescence; AID 1499, 2009; activation, % at 10 µM; 93,000 compounds, 0.07% hits; Integrin beta-2 (Homo sapiens) + Integrin alpha-M (Homo sapiens), P05107+P11215; ATPlite luminescence;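 active = 10 µM primary screen giving 50% or more activity, confirmed by 40% or more on retest at that dose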
CD11b adhes inh: inhibitors of CD11b/CD18 adhesion to fibrinogen, primary screen, K562 cells, luminescence | Integrin beta-2 (Homo sapiens) + Integrin alpha-M (Homo sapiens), P05107+P11215 | ATPlite luminescence; Mn2+ added to activate the integrin | inhibition, % at 10 µM | 93,000 compounds, 0.54% hits;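 active = primary inhibition of 50% or more at 10 µM, then 40% or more on retest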
CYP2C9 activ: human CYP2C9 activators, primary screen, biochemical, luminescence; AID 1024, 2008; Cytochrome P450 2C9 (Homo sapiens), P11712; recombinant CYP2C9, luciferin-H conversion; stronger effect = higher value; factor 1 = untreated enzyme, 0 = blocked; 96,000 compounds, 1.4% hits; activation factor at 5 µM;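 active = activation factor of 2 or more for CYP2C9 at a 5 µM dose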;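 also: 0 = sulfaphenazole-blocked wells and 1 = vehicle-only wells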
* hit, by the source's call; x = not tested or not shown. Rows were chosen to be rich in hits. Some 28% of all compounds tested hit in one or more screens of this group.

SMILES | CYP2C19 inhib | CYP2C9 inh | CYP2C19 activ | CD11b adhes enh | CD11b adhes inh | CYP2C9 activ
CC1CCCCN1S(=O)(=O)c1ccc(NC(=O)c2cccs2)cc1 (configuration not stated) | 56* | 74* | 0.4 | -3 | 0 | 0.3
COc1ccc(NC(=O)c2ccc(CN(c3cc(Cl)ccc3C)S(=O)(=O)c3ccccc3)cc2)cc1OC | 24 | 66* | 0.8 | 30 | -21 | 0.3
Cc1cc(C)nc(-n2nc(C)c(Br)c2Nc2ccc(Br)cc2)n1 | 70* | 11 | 0.3 | -3 | -3 | 0.9
Cc1cccc(NC(=S)NNC(=O)CCn2cc(C)cn2)c1 | 29 | 21 | 0.7 | 2 | 13 | 0.8
COCC(C)NC(=O)CSc1nc(-c2ccccc2)c(-c2ccccc2)o1 (configuration not stated) | 59* | 50 | 0.4 | -3 | 11 | 0.5
Cn1ncc(C#N)c1/N=C/N1CCCC1 | -2 | 1 | 1 | -4 | -3 | 1
Cc1ccc(S(=O)(=O)N2CCN(C(=O)CSC3CCCC3)CC2)c(C)c1 | 76* | -39 | 0.2 | 4 | 10 | 1.4
COc1ccc(CCN(C(=O)c2ccccc2)C2=CC3CCC(C2)N3C)cc1OC (configuration not stated) | 8 | 3 | 0.9 | 0 | 7 | 1
CCCn1c2ccccc2c2nnc(SCC(=O)Nc3ncccn3)nc21 | 52* | 60* | 0.5 | -2 | -20 | 0.4
Cc1ccc(N(Cc2ccc([N+](=O)[O-])cc2)C(=O)c2ccco2)cc1 | 25 | 96* | 0.7 | x | x | 0
CCCCN(CCCC)S(=O)(=O)c1ccc(NC(=O)c2cccs2)cc1 | 60* | 91* | 0.4 | -2 | 51 | 0.1
COc1ccc(C2Nc3ccccc3C(=O)N2c2ccc(C)cc2)cc1Cn1nc(C)c([N+](=O)[O-])c1C (configuration not stated) | 53* | 92* | 0.5 | -5 | 8 | 0.1
CCn1nnnc1SCC(=O)Nc1cc(OC)cc(OC)c1 | 3 | 4 | 1 | -8 | 0 | 1
CC(=O)c1cccc(NC(=O)CCOc2ccccc2)c1 | 22 | -83 | 0.8 | -3 | -6 | 1.8
CCNC(=O)CC1C(=O)N(c2ccccc2)C(=O)N1Cc1ccc(OC)cc1 (configuration not stated) | 4 | 8 | 1 | x | x | 0.9
CCCCN1C(=O)C2NN=C(C(=O)OC)C2C1=O (configuration not stated) | 44 | -6 | 0.6 | -4 | -19 | 1.1
COc1cc(C(=O)NC2=NCCS2)cc(OC)c1OC | -6 | -11 | 1.1 | -2 | -5 | 1.1
Cc1nn(-c2ccccc2)c2sc(C(=O)N(CC(=O)NC(C)(C)C)Cc3ccco3)cc12 | 25 | 56* | 0.8 | 1 | 8 | 0.4
Cc1cc(C(=O)OCC(=O)NCCCN2CCCC2=O)c2ccccc2n1 | 0 | -4 | 1 | x | x | 1
C/C(N)=C(/C#N)C(=O)COC(=O)c1cc(-c2ccc(Br)cc2)nc2ccccc12 | x | x | x | -2 | 26 | x
O=C(Nc1ccc(Cl)c(Cl)c1)Nc1nnc(CC2=CCCCC2)s1 | x | x | x | 41 | 8 | x
COc1cc(-c2nnc3n2N=C(c2ccccc2)CS3)cc(OC)c1OC | 73* | 68* | 0.3 | -3 | -1 | 0.3
CCOc1ccc(OCC)c(S(=O)(=O)N2CCCCC2)c1 | 81* | 40 | 0.2 | 2 | -2 | 0.6
CN(C)CCSc1nc(N)c2c3c(sc2n1)CN(C)CC3 | 13 | 8 | 0.9 | -2 | -28 | 0.9
Cc1ccc(S(=O)(=O)Nc2ccc3c(c2)CCC3)cc1C | x | x | x | -3 | 36 | x
SMILES | CYP2C19 inhib | CYP2C9 inh | CYP2C19 activ | CD11b adhes enh | CD11b adhes inh | CYP2C9 activ
CCCc1cc(-c2ccc(O)c(OCC)c2)c(C#N)c(N)n1 | 90* | 82* | 0.1 | 3 | -7 | 0.2
O=C(c1ccc(F)cc1)C(CN1CCOCC1)c1ccccc1 (configuration not stated) | 59* | 12 | 0.4 | 2 | 10 | 0.9
CCOC(=O)c1[nH]c(C)c(/C(O)=C2\C(=O)C(=O)N(CCN(C)C)C2c2ccco2)c1C (configuration not stated) | -8 | 3 | 1.1 | -1 | -17 | 1
O=C(c1ccc(Cl)cc1)c1oc2ccccc2c1CS(=O)(=O)c1ccccc1 | 40 | 42 | 0.6 | -6 | 11 | 0.6
CCOc1ccc(-n2c(SCC(=O)Nc3ccc4c(c3)OCO4)nc3ccccc3c2=O)cc1 | 41 | 62* | 0.6 | -5 | -2 | 0.4
COc1ccc2c(CC(=O)Nc3cccc(S(=O)(=O)N4CCOCC4)c3)coc2c1 | x | x | x | 18 | 10 | x
CCOC(=O)C1CCN(C(C)=C2C(=O)c3ccccc3C2=O)CC1 | 5 | 14 | 1 | -3 | 6 | 0.9
COCCn1c(SCC(=O)Nc2ccc(S(N)(=O)=O)cc2)nc2ccccc21 | -22 | 68* | 1.2 | -3 | 0 | 0.3
COc1ccc(OCC(=O)Sc2ccc(C)cc2)cc1 | 68* | 30 | 0.3 | 1 | 6 | 0.7
O=S(=O)(Nc1nc2ccccc2nc1NCCN1CCOCC1)c1cccc(Cl)c1 | 0 | 98* | 1 | -5 | 0 | 0
CCOC(=O)c1ccc2c(c1)C1C=CCC1C(C(=O)O)N2 (configuration not stated) | 8 | 27 | 0.9 | 116* | -24 | 0.7
COc1cc2[nH]c(=O)n(CCC(=O)N3CCc4ccccc4C3)c(=O)c2cc1OC | 14 | 14 | 0.9 | -3 | 3 | 0.9
O=C(NC(=S)Nc1nc2c(s1)CSc1ccccc1-2)c1ccccc1 | 12 | 29 | 0.9 | -5 | 22 | 0.7
CCOC(=O)C1CCN(C(=O)C2CCN(S(=O)(=O)c3cc(Cl)ccc3Cl)CC2)CC1 | 15 | -135 | 0.9 | 4 | 2 | 2.4*
Cc1noc(C)c1CSc1ccccc1C(=O)Nc1nccs1 | 76* | 32 | 0.2 | -2 | -4 | 0.7
Cc1sc(NC(=O)c2ccco2)c(CN2CCN(c3ccccn3)CC2)c1C | 65* | 89* | 0.3 | -6 | 17 | 0.1

Assay outcomes: PubChem BioAssay, Sanford-Burnham Center for Chemical Genomics
